Data reported in PubChem BioAssay (NCI).
This is part of a sample that, as a whole, favours compounds with a hit. Of some 83,000 tested, about 20% had one in any assay.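 Step 1: grow cells in 96-well plates. Step 2: add test compound at a single concentration. Step 3: incubate 48 h. Step 4: record percent growth.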 Unmarked numbers belong to inactive results. Active and inactive are the calls of the source. The calls were made as follows: active = growth percent below 10; inactive = the rest.

Tests used:
Test in all cases: NCI-60 one-dose screen, 48 h (100 = growth as untreated, 0 = no growth, -100 = all killed)
Details in all cases: 10 µM unless noted
NCI-H23 lung = system: NCI-H23 lung
NCI-H226 lung = system: NCI-H226 lung
NCI-H322M lung = system: NCI-H322M lung
HOP-62 NSCLC = system: HOP-62 NSCLC
NCI-H460 lung = system: NCI-H460 lung
HOP-92 NSCLC = system: HOP-92 NSCLC
NCI-H522 lung = system: NCI-H522 lung
A549/ATCC NSCLC = system: A549/ATCC NSCLC
786-0 renal = system: 786-0 renal
COLO 205 colon = system: COLO 205 colon

Compound	growth (NCI-H23 lung)	growth (NCI-H226 lung)	growth (NCI-H322M lung)	growth (HOP-62 NSCLC)	growth (NCI-H460 lung)	growth (HOP-92 NSCLC)	growth (NCI-H522 lung)	growth (A549/ATCC NSCLC)	growth (786-0 renal)	growth (COLO 205 colon)
CC(=O)OC1Oc2cc(C)c(C)cc2-c2oc(=O)c(-c3cc4ccc(N(C)C)cc4oc3=O)cc21 (stereo unspecified)	46.9%	59.2%	78.9%	82%	65.4%	77.8%	60.5%	70.5%	74.1%	96.4%
CN1Cc2c(cc(CN3CCCCC3)n2C)C(c2ccc(Br)cc2)C1 (stereo unspecified)	84.6%	90.7%	91.5%	91.1%	96.9%	53.9%	90.5%	93.8%	66.5%	83.1%
Cc1ccc2c(c1)C(=O)c1c-2c(OCCCN(C)C)nc2ccccc12	7.88% (active)	32.8%	19.6%	19.9%	-8.22% (active)	-10.7% (active)	-11% (active)	-43.9% (active)	44.7%	-30.6% (active)
COc1ccc(-c2csc(NC(=O)CN3CCN(c4cc5c(cc4F)c(=O)c(C(=O)O)cn5C4CC4)CC3)n2)cc1	9.73% (active)	16%	17.1%	15.4%	3.8% (active)	-17.2% (active)	-9.19% (active)	9.1% (active)	24.4%	12.6%
S=c1[nH]nc(CSc2ncnc3c2c(-c2ccccc2)cn3-c2ccc(Cl)cc2)o1	92.7%	89.5%	97.9%	91%	99.4%	92.9%	89.5%	98.5%	102%	99.1%
COc1ccc(/C=C2\N=C3SC=C(N)N3C2=O)cc1	23.6%	51.6%	46.6%	40.2%	17.3%	-8.02% (active)	-54.5% (active)	32.8%	33.2%	12.5%
COc1ccc(C(=O)c2sc3nc4c(cc3c2N)CCCC4)cc1OC	39.3%	37.1%	86.8%	38.5%	13%	67.3%	12.6%	41.4%	66.1%	16.5%
C=C1C(=O)O[C@H]2[C@H]1CC/C(Cn1cc(Cc3c[nH]c4ccccc34)nn1)=C\CC[C@@]1(C)O[C@@H]21	37.1%	79.7%	85.1%	76.7%	79.7%	-8.55% (active)	-79.2% (active)	57.9%	-9.3% (active)	-68.1% (active)
CCOC(=O)C(C#N)C1CCCCC1 (stereo unspecified)	93.6%	83.4%	92.1%	90.4%	123%	80.7%	96.9%	105%	105%	127%
CC(C)(C)n1cc(-c2ccnc(NCCNS(=O)(=O)c3ccccc3)c2)c(-c2cccc(O)c2)n1	70.3%	60.4%	78.1%	82.5%	36.7%	77.8%	57.7%	47.1%	18.5%	6.61% (active)
COc1ccc(-c2c(C)noc2-c2ccc(O)cc2O)cc1	81.4%	101%	94%	118%	54.3%	104%	69.5%	75.3%	97.9%	121%
O=C1C(=O)N(CCCCn2cc(CO)nn2)c2ccccc21	98.2%	97.4%	108%	96.3%	101%	106%	90.1%	104%	99.9%	111%
O=C(Cn1cc(CN2C(=O)c3ccccc3S2(=O)=O)nn1)Nc1ccc([N+](=O)[O-])cc1Cl	90%	91.8%	94.5%	101%	102%	107%	101%	106%	105%	103%
C=C1CC[C@@H]2[C@](C)(COC(C)=O)[C@H](OC(C)=O)CC[C@@]2(C)[C@@H]1CC(Nc1ccc(S(=O)(=O)Nc2nc(C)cc(C)n2)cc1)C1=CCOC1=O (stereo partly specified)	84.3%	86.7%	97.2%	103%	90.3%	90.1%	22%	65.3%	103%	77%
CCN(CC)C12CCCCC1(C)C(C#N)(C#N)C(C#N)=C(N)O2 (stereo unspecified)	101%	95.6%	91.3%	98.8%	114%	83.8%	105%	106%	108%	140%
Nc1nc2c(c3ncccc13)C(c1cccc(Br)c1)Cc1ncccc1-2 (stereo unspecified)	39.5%	72%	41.6%	20.3%	10.6%	67.2%	-12.4% (active)	9.92% (active)	21.3%	-36.1% (active)
COc1ccc(-c2cc(-c3cccnc3)nc3sc4c(=O)n(-c5ccc(C)cc5)cnc4c23)cc1OC	95.7%	93.3%	92.4%	98.4%	101%	63.6%	99.8%	103%	–	97.6%
CC(=O)C1=C(O)C=C2Oc3c(C(=O)/C=C/c4c(Cl)cccc4Cl)c(O)c(C)c(O)c3[C@]2(C)C1=O	-37.9% (active)	-41.2% (active)	-25.9% (active)	-48.6% (active)	0.581% (active)	-24.9% (active)	-30.4% (active)	-46.1% (active)	-39.3% (active)	-59.1% (active)
COc1ccc(-c2cn3c(-c4ccc(OC)cc4)cnc3c(Oc3ccc4c(C)cc(=O)oc4c3)n2)cc1	33%	70.7%	82%	40.9%	26.4%	-13.6% (active)	39.6%	16.5%	–	56.1%
COc1ccc(S(=O)(=O)NCCCNc2cc(-c3c(-c4cccc(OC)c4)nc4sccn34)ccn2)cc1	59.8%	37.7%	67.6%	80.6%	44.2%	62.1%	52.7%	42.9%	52.1%	35.8%
Cc1ccc(S(=O)(=O)n2cc(-c3csc(-c4cn(C)c5ncccc45)n3)c3ccccc32)cc1	68.1%	77.6%	79.5%	51.8%	30.3%	35.8%	45.6%	41.5%	77.9%	43.6%
COc1ccc(CCN2CC=Cn3c2nc2ccccc2c3=O)cc1	25%	11.7%	47.3%	39.9%	5.96% (active)	28.1%	4.09% (active)	24.1%	–	-43.2% (active)
Nc1nc(SCc2ccccc2)c2ncn(C3CCCC3)c2n1	85.7%	110%	103%	107%	98.8%	106%	76.8%	107%	98.8%	116%
COc1ccc(/C=C2\CN(C(=O)CCN3CCC(=NO)CC3)C/C(=C\c3ccc(OC)cc3)C2=O)cc1	-4.73% (active)	70%	17.8%	44.8%	-34.5% (active)	89%	-29.7% (active)	36.5%	-10.3% (active)	-23.7% (active)
C[C@]12C[C@@H](c3ccoc3)OC(=O)[C@@H]1CC[C@]1(C)[C@@H]2CC[C@@H](O)[C@]1(C)O	76.1%	107%	99.2%	49.4%	50.1%	54.2%	55.5%	49.5%	84%	40.9%
Cc1ccc(C2CC3c4ccccc4C2C2CCCCN32)cc1 (stereo unspecified)	93.6%	95.9%	84.1%	98.6%	104%	85.4%	72.6%	89.9%	92.7%	74%
COc1ccc(CCN2CCCn3c2nc2ccccc2c3=O)cc1	32.7%	37.3%	45.4%	48.1%	10.7%	46.5%	12.2%	28.6%	–	-10.2% (active)
